Reference: PubChem BioAssay (EPA / NIEHS)
Results filed as inconclusive are left out. Active and inactive are the calls of the source. Rule for the calls: active = hit-call score of the fitted dose curve at least 0.9, where 1 is the maximum; inconclusive = response in the unintended direction; inactive = score below 0.9.

Experiments:
[1] = Tanguay_ZF_120hpf_MORT_legacy: (Legacy) Oregon State University Tanguay Lab 120 Hour Post-fertilization zebrafish Assay for Mortality (AID 2283633)
Procedure, shortened: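 5D WT zebrafish, chorion removed 4 hpf; 1 embryo/well from 6 hpf; static exposure to 120 hpf, 28C, dark, sealed. Final DMSO 0.64%. Readout: binary mortality, brightfield, 24 + 120 hpf; DMSO as negative control.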

[2] = Tanguay_ZF_120hpf_YSE_legacy: (Legacy) Oregon State University Tanguay Lab 120 Hour Post-fertilization zebrafish Assay for Yolk Sac Edema (AID 2283634)
Procedure, shortened: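 Dechorionate (pronase, 4 hpf) → place one 6 hpf embryo per well → static compound exposure, sealed and foil-covered, 28C, to 120 hpf → record yolk sac edema as present or absent. Final DMSO 0.64%.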

[3] = Tanguay_ZF_120hpf_EYE_legacy: (Legacy) Oregon State University Tanguay Lab 120 Hour Post-fertilization zebrafish Assay for Eye Malformation (AID 2283636)
Procedure, shortened: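 Binary brightfield scoring of eye defects at 120 hpf after static exposure from 6 hpf of single pronase-dechorionated wild-type embryos (28C, 0.64% DMSO). Non-mortality endpoints omitted where embryos died; fit vs DMSO.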

[4] = Tanguay_ZF_120hpf_SNOU_legacy: (Legacy) Oregon State University Tanguay Lab 120 Hour Post-fertilization zebrafish Assay for Snout Malformation (AID 2283637)
Procedure, shortened: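 Binary snout-malformation call at 120 hpf in wild-type 5D embryos, chorion removed by pronase, under static exposure from 6 hpf at 28C (0.64% DMSO). Embryos dying by 24 or 120 hpf excluded.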

[5] = Tanguay_ZF_120hpf_OTIC_legacy: (Legacy) Oregon State University Tanguay Lab 120 Hour Post-fertilization zebrafish Assay for Otic Vesicle Malformation (AID 2283639)
Procedure, shortened: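 Binary scoring of otic vesicle defects at 120 hpf in zebrafish (Tropical 5D) held under static exposure at 28C, sealed and shaded, with final DMSO 0.64%. Embryos dying by 24 or 120 hpf excluded; fitted positively against DMSO.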

[6] = Tanguay_ZF_120hpf_PE_legacy: (Legacy) Oregon State University Tanguay Lab 120 Hour Post-fertilization zebrafish Assay for Pericardial Edema (AID 2283640)
Procedure, shortened: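 Embryos from wild-type 5D adults were staged, then dosed in 0.64% DMSO. They were kept sealed in the dark at 28C until 120 hpf. Pericardial edema was then recorded as present or absent.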

[7] = Tanguay_ZF_120hpf_BRAI_legacy: (Legacy) Oregon State University Tanguay Lab 120 Hour Post-fertilization zebrafish Assay for Brain Malformation (AID 2283641)
Procedure, shortened: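 Wild-type 5D larvae, static waterborne exposure to 120 hpf, 28C, 0.64% v/v DMSO. Brightfield scoring of brain defects, binary; dead embryos excluded. Positive ctrl 5uM trimethyltin chloride.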

[8] = Tanguay_ZF_120hpf_PFIN_legacy: (Legacy) Oregon State University Tanguay Lab 120 Hour Post-fertilization zebrafish Assay for Pectoral Fin Malformation (AID 2283648);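 note: each larva judged yes or no for fin defect by brightfield with dead larvae skipped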
Procedure, shortened: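 Pectoral fin malformation was recorded as a binary endpoint at 120 hpf in wild-type Tropical 5D larvae, which had been dechorionated and exposed statically from 6 hpf at 28C in 0.64% DMSO. Dead embryos were excluded.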

[9] = Tanguay_ZF_120hpf_CFIN_legacy: (Legacy) Oregon State University Tanguay Lab 120 Hour Post-fertilization zebrafish Assay for Caudal Fin Malformation (AID 2283649)
Procedure, shortened: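 Binary presence or absence of caudal fin malformation at 120 hpf, read by brightfield microscopy, with DMSO as baseline. Larvae came from 5D wild-type embryos exposed statically from 6 hpf at 28C after pronase dechorionation.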

[10] = Tanguay_ZF_120hpf_PIG_legacy: (Legacy) Oregon State University Tanguay Lab 120 Hour Post-fertilization zebrafish Assay for Pigmentation Malformation (AID 2283650)
Procedure, shortened: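 Pigment malformation recorded as a binary call at 120 hpf in zebrafish (Tropical 5D) exposed singly from 6 hpf after pronase dechorionation. Static, sealed, 28C exposure, 0.64% DMSO; mortality excludes scoring; positive-direction fit against DMSO.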

[11] = Tanguay_ZF_120hpf_CIRC_legacy: (Legacy) Oregon State University Tanguay Lab 120 Hour Post-fertilization zebrafish Assay for Circulatory Malformation (AID 2283651)
Procedure, shortened: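 Binary circulatory malformation call at 120 hpf by brightfield imaging of zebrafish larvae; chorion removed at 4 hpf, static exposure from 6 hpf in sealed dark plates at 28C, final DMSO 0.64%; non-mortality endpoints skipped if embryo died.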

[12] = Tanguay_ZF_120hpf_TRUN_legacy: (Legacy) Oregon State University Tanguay Lab 120 Hour Post-fertilization zebrafish Assay for Truncated Body (AID 2283655)
Procedure, shortened: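 Truncated body is recorded as a binary endpoint at 120 hpf by brightfield imaging of wild-type 5D larvae. Exposure runs statically from 6 hpf at 28C with 0.64% DMSO; embryos dying earlier are not scored.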

[13] = Tanguay_ZF_120hpf_NC_legacy: (Legacy) Oregon State University Tanguay Lab 120 Hour Post-fertilization zebrafish Assay for Notochord and Tail Malformation (AID 2283656)
Procedure, shortened: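 Binary scoring of notochord distortion by brightfield microscopy; embryos dying were not scored. Wild-type Tropical 5D embryos, chorion removed, exposed singly and statically from 6 to 120 hpf, 28C, sealed, 0.64% DMSO.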

[14] = molecular target: Cellular tumor antigen p53 (Homo sapiens) (UniProt P04637); assay: TOX21_p53_BLA_p5_ratio: Tox21 HCT-116 p53 Agonism Beta-lactamase Assay, Ratio, Phase 5 (AID 2283599)
Sequence of Cellular tumor antigen p53 (Homo sapiens) (P04637 whole entry, looked up): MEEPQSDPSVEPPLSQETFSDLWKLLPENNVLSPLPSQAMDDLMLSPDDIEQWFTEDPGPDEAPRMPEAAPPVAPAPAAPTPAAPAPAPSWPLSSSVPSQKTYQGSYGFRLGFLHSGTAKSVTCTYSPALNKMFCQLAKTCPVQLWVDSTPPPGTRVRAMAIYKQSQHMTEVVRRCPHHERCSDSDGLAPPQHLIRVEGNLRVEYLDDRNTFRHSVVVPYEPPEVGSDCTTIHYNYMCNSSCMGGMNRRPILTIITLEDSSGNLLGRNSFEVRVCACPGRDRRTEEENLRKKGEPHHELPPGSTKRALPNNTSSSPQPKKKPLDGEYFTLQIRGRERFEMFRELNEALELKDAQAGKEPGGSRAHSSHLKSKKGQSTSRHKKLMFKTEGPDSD
Procedure, shortened: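 Beta-lactamase reporter ratio (blue 460 nm over green 530 nm, 405 nm excitation) after 2 h CCF4-AM loading, in HCT-116 cells exposed 16 h at 37 C to compounds pinned at 217-fold dilution. Increases relative to DMSO baseline scored.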

[15] = TOX21_p53_BLA_p5_viability: Viability Assessment in the Tox21 HCT-116 p53 Agonism Beta-lactamase Assay, Phase 5 (AID 2283600)
Procedure, shortened: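 Workflow: seed 4000 cells per well, wait 5 h, add compounds (DMSO, 217-fold dilution), incubate 16 h, load CCF4-AM 2 h, add CellTiter-Glo, read luminescence after 30 min.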

[16] = molecular target: Cellular tumor antigen p53 (Homo sapiens) (UniProt P04637); assay: TOX21_p53_BLA_p4_ratio: Tox21 HCT-116 p53 Agonism Beta-lactamase Assay, Ratio, Phase 4 (AID 2283601)
Procedure, shortened: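 Signal is the blue/green (460nm/530nm) ratio of cleaved versus uncleaved CCF4-AM substrate, read after 2 h substrate loading. Cells were HCT116 carrying the p53-responsive beta-lactamase reporter, dosed 16 h at 37C, 5% CO2; CellTiter-Glo measured in parallel.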

[17] = Tanguay_ZF_120hpf_SWIM_legacy: (Legacy) Oregon State University Tanguay Lab 120 Hour Post-fertilization zebrafish Assay for Swim Bladder Malformation (AID 2283654);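 note: swim bladder malformation in each larva scored yes or no under brightfield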
Procedure, shortened: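 Scoring is binary for swim bladder defects at 120 hpf, by brightfield inspection of zebrafish larvae. Embryos were exposed singly from 6 hpf after pronase dechorionation, at 28C with 0.64% DMSO; mortality excluded scoring.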

Measured: AC50

O=[N+]([O-])c1ccc(Cl)c(Cl)c1
not listed: [14] | [15] | [16] | [17]
inactive: all other assays above

c1nc[nH]n1
not listed: [1] | [2] | [3] | [6] | [8] | [12] | [17]
inactive: all other assays above

CC(Cc1ccc(OCC(=O)O)cc1)NCC(O)c1csc(C(F)(F)F)n1 (stereo not drawn)
not listed: [15]
inactive: all other assays above

FC(F)(F)c1ccc(Cl)cc1
inactive: [14] | [16]

Cc1ccc(O)cc1C
not listed: [5] | [7] | [14] | [15] | [16]
inactive: all other assays above

CC(Cl)(Cl)C(=O)O
not listed: [5] | [14] | [15] | [16]
inactive: all other assays above

CN(C)C(=O)Cl
not listed: [8] | [14] | [15] | [16] | [17]
inactive: all other assays above

COCCOCCO
not listed: [8] | [14] | [15] | [16]
inactive: all other assays above

CCCCN(CCCC)SN(C)C(=O)Oc1cccc2c1OC(C)(C)C2
not listed: [3] | [6] | [14] | [15] | [16]
inactive: all other assays above

CCC1(c2ccccc2)C(=O)N=C(O)NC1=O (stereo not drawn)
not listed: [14] | [15]
inactive: all other assays above

O=C(CBr)OCc1ccccc1
inactive: [15]

CCCCc1ccc(O)cc1
inactive: [14] | [16]

O=c1ssc(Cl)c1Cl
inactive: [15] | [16]

CCOP(=S)(OCC)SCSCC
not listed: [14] | [15] | [16]
inactive: all other assays above

COP(=O)(O)OC
active: [15] 85.6 µM
inactive: [16]

NNC(N)=S
inactive: [14] | [16]

ClC(Cl)c1ccccc1
not listed: [7] | [14] | [15] | [16]
inactive: all other assays above

CCNc1nc(Cl)nc(NC(C)(C)C)n1
not listed: [3] | [6] | [14] | [15] | [16]
inactive: all other assays above

O=C(O)C(Cl)Cl
not listed: [14] | [15] | [16]
inactive: all other assays above

CCOP(=S)(Oc1ccc([N+](=O)[O-])cc1)c1ccccc1 (stereo not drawn)
not listed: [2] | [10] | [14] | [15] | [16]
inactive: all other assays above

CCCCc1ccccc1
not listed: [13] | [14] | [15] | [16]
inactive: all other assays above

CCCCOCCOP(=O)(OCCOCCCC)OCCOCCCC
inactive: [15] | [16]

CSC(C)(C)C=NO
not listed: [14] | [15] | [16]
inactive: all other assays above

CCOc1ccc(C(C)(C)COCc2cccc(Oc3ccccc3)c2)cc1
not listed: [5] | [14]
inactive: all other assays above

CC(C)(C)c1ccc(O)cc1
active: [10] 25.2 µM
not listed: [5] | [7] | [14] | [15] | [16]
inactive: all other assays above

O=P1(N(CCCl)CCCl)NCCCO1 (stereo not drawn)
not listed: [15]
inactive: all other assays above

CCCCCCCc1ccc(O)cc1
not listed: [5] | [9] | [14] | [15] | [16]
inactive: all other assays above

Cc1c([N+](=O)[O-])cc2c(c1[N+](=O)[O-])C(C)(C)CC2(C)C
inactive: [15] | [16]

CCOP(=S)(S)OCC
inactive: [15] | [16]

COC(N)=O
inactive: [14] | [16]

CCCN(CCC)c1c([N+](=O)[O-])cc(C(C)C)cc1[N+](=O)[O-]
not listed: [3] | [5] | [10] | [11] | [14] | [16]
inactive: all other assays above

CCOC(=O)c1ccccc1C(=O)OCC
not listed: [5] | [13] | [15]
inactive: all other assays above

Cc1ccc([N+](=O)[O-])cc1C
not listed: [9] | [14] | [15] | [16] | [17]
inactive: all other assays above

C/C(=N\NC(=O)Nc1cc(F)cc(F)c1)c1ncccc1C(=O)O
inactive: [15]

CCCCC(CC)COC(=O)c1c(Br)c(Br)c(Br)c(Br)c1C(=O)OCC(CC)CCCC (stereo not drawn)
inactive: [14] | [16]

O=S(=O)(c1ccc(O)cc1)c1ccc(O)cc1
inactive: [15]

c1ccc(OP(Oc2ccccc2)Oc2ccccc2)cc1
not listed: [15] | [16]
inactive: all other assays above
